From PubChem
PfM18AAP inh: PfM18AAP enzyme inhibition | recombinant PfM18AAP, H-Glu-NHMec fluorogenic cleavage | actives 1.2% (n = 290,000) | inhibition, % at 7.35 µM;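 active = inhibition above the campaign mean inhibition over all tested compounds plus 3 SD, cut at about 28% in these data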;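 note: 0% = plate median of test compound wells and 100% = 2 mM ZnCl2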
ALR inh: human ALR oxidase inhibition via reduced H2O2 | P55789 | purified ALR, DTT oxidation, H2O2 HRP-luminol luminescence | inhibition, % (test concentration not listed) | actives 3.8% (n = 290,000) | AID 485317;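 active = mean replicate inhibition above about 79%, with every replicate also reaching it, limit read from the data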
Target sequence (P55789 whole entry, looked up): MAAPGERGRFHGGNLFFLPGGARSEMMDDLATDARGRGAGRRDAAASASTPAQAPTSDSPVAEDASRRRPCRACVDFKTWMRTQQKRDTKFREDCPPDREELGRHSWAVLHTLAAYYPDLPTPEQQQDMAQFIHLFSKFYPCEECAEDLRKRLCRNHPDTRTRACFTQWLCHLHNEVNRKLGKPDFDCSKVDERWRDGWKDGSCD
PfGluPho inh: PfG6PD (Plasmodium falciparum) enzyme inhibition; PfGluPho enzyme, NADPH resazurin-diaphorase fluorescence; inhibition, % at 20 µM; actives 0.78% (n = 350,000);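 active = inhibition reaching at least a set limit at 20 µM in the primary screen, cut at about 59% in these data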;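 note: 0% = DMSO wells with substrate and 100% = DMSO wells lacking glucose-6-phosphate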
PHOSPHO1 block: inhibitors of human PHOSPHO1 phosphatase | Q8TCT1 | recombinant PHOSPHO1, absorbance phosphatase assay | inhibition, % at 13.3 µM | actives 1.1% (n = 290,000); in the data active = inhibition above about 60%
Target sequence (Q8TCT1 whole entry, looked up): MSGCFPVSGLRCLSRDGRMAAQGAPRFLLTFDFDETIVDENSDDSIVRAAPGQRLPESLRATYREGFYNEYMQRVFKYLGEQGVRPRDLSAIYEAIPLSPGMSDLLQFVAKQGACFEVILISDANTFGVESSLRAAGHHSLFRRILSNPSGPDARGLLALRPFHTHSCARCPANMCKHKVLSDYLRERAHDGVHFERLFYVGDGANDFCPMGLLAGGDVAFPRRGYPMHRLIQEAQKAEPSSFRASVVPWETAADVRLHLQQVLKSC
H9c2 protect: modulators protecting cardiomyocytes from myocardial damage; actives 0.63% (n = 360,000); H9c2 cardiomyocytes, H2O2 injury protection, ATPLite, 2 h; protection from H2O2 cell death, % at 20 µM; AID 588492;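 active = compounds giving at least 50% protection of heart cells from peroxide-induced death in the single-dose screen, raw or plate-pattern-corrected value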;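 note: 0% = DMSO wells with peroxide and 100% = DMSO wells without peroxide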
An asterisk follows results filed as active; ? = inconclusive; / = not tested or not shown. Compounds with a hit are over-represented: about 5.6% of the library has one in this group of screens.

SMILES	PfM18AAP inh	ALR inh	PfGluPho inh	PHOSPHO1 block	H9c2 protect
O=C(O)c1cccc(Cn2c(Cl)c(/C=N/NC(=O)c3ccco3)sc2=O)c1	-1	1	-25	29	1
CC1Cc2ccccc2N1Cc1cccc(S(=O)(=O)N(C)C)c1 (stereo unspecified)	14	99*	10	20	-4
O=C(C[n+]1ccc(CCSc2ccc(F)cc2)cc1)c1ccccc1	5	27	70*	16	2
O=C1CC(C(=O)Nc2ccc(F)cc2)S/C(=N\N=C\c2ccco2)N1 (stereo unspecified)	-5	96*	-18	-1	-3
Cc1c(CN2CCC(n3nccc3NC(=O)C3CCOC3)CC2)[nH]c2ccccc12 (stereo unspecified)	2	7	14	66*	1
CCOc1ccc(S(=O)(=O)N2CN(c3cccc(C(C)=O)c3)c3nc4ccccc4nc32)cc1	/	-2	-7	/	-3
O=[N+]([O-])c1cc([N+](=O)[O-])c(Oc2c(F)ccc(F)c2F)cc1NN1CCCCC1	4	96*	-7	-7	-6
CSCC(=O)N1CCCC(N2CCN(c3ccc(F)cc3)CC2)C1 (stereo unspecified)	5	59	2	26	0
CCOc1ccc(C(C)=O)cc1CN1c2ccc(S(N)(=O)=O)cc2CC1C (stereo unspecified)	3	79*	-4	13	0
Fc1ccc(-n2[nH]nnc2=S)cc1N1CCCC1	-13	82*	23	78*	3
O=S(=O)(c1ccc2c(c1)OCCO2)N1CCN(Cc2ccc3c(c2)OCO3)CC1	-8	-14	9	10	-5
CN(C)N(Cc1ccccc1)C(=O)C(O)(c1ccccc1)c1ccccc1	0	-2	-13	/	60*
Cc1sc(N)c(C(=O)c2ccccc2)c1C	32*	31	42	-140	-1
Cc1noc(NS(=O)(=O)c2ccc(NC(=O)CSc3nnc(-c4ccccc4)n3C3CCCCC3)cc2)c1C	6	98*	-44	12	9
O=C(Nc1ccccc1Cl)c1ccc2nccnc2c1	0	?	-10	-14	-14
CCCC(=O)N1CCCC(c2cc(C(=O)NCc3cccnc3)no2)C1 (stereo unspecified)	/	/	/	/	2
COc1cccc(N2CCN(C(=O)c3cccc(NC4=NC5CS(=O)(=O)CC5S4)c3)CC2)c1 (stereo unspecified)	4	100*	15	23	5
CC1CCCC(NC(=O)Cn2cc(C(F)(F)F)cc(Cl)c2=O)C1C (stereo unspecified)	/	/	7	/	6
CC(C)COP(=O)(c1ccc(N(C)C)cc1)C(O)c1ccccc1 (stereo unspecified)	0	11	-11	/	-4
Cc1ccc[n+](CC(=O)Nc2ccc(N(C)C)cc2)c1	-10	100*	27	44	-1
COc1ccc(CCn2c(=O)c3cccnc3n(Cc3ccc([N+](=O)[O-])cc3)c2=O)cc1OC	-8	/	3	-132	56*
CC1(C)CC(=O)C=C(c2n[nH]nc2C2=CCCCC2)C1	/	/	-3	/	7
Cc1cc(C)c(S(=O)(=O)Nc2ccc(N(C)C)cc2)c(C)c1-n1cnnn1	17	99*	43	23	0
Cc1ccccc1-n1c(-c2csc(C)c2C)n[nH]c1=S	27	5	45	0	6
CCc1nc(CN2CCCC(C(=O)c3ccc4c5c(cccc35)CC4)C2)c(C)[nH]1 (stereo unspecified)	-3	-20	2	60*	-9
SMILES	PfM18AAP inh	ALR inh	PfGluPho inh	PHOSPHO1 block	H9c2 protect
COCCNC(=O)c1cc2c(-c3ccc(Cl)cc3)nn(C)c2s1	-6	92*	22	-21	2
C=C(C)CCC1(C)NC(=O)N(c2ccccc2)N1 (stereo unspecified)	0	5	1	30	5
CCOc1ncccc1C(=O)OCC(=O)Nc1ccc2c(c1)OCCO2	/	/	-7	/	0
CCOC(=O)c1sc(N/N=C/c2cccc(C)c2)nc1C	10	-1	-2	30	-15
Cc1cc(C)c(NC(=O)CNC(=O)c2ccc3ncsc3c2)c(C)c1	/	-6	44	/	-2
Cc1[nH]c2ccccc2c1N=Nc1ccc(F)cc1	4	98*	22	-39	-34
COc1cc(C(=O)COC(=O)c2ccc3c(c2)OCCO3)cc(OC)c1OC	/	/	-7	/	0
CC(=O)Oc1ccc(C(=O)Nc2cc(C)on2)cc1	-19	-4	-15	24	-3
O=C(C[n+]1ccccc1)N/N=C/c1cc(Br)cc(Br)c1O	5	61	-15	19	46
CC(=O)Nc1cc(-c2cccc(C(=O)NCCN(C)C)c2)cn2c(-c3ccc(C(C)=O)cc3)cnc12	/	/	/	/	13
CC(=O)c1ccc(NC(=O)C2CCCN2S(=O)(=O)c2ccc(F)cc2)cc1 (stereo unspecified)	-6	-6	17	0	2
COc1cc(/C=C2\SC(=S)N(NC(=O)c3ccc(O)cc3)C2=O)ccc1O	9	99*	-40	/	-5
CC(C)CN(CC(C)C)c1nnc(N)s1	3	99*	9	11	-4
O=C(NNC(=O)c1sccc1-n1cccc1)c1ccc(Cl)cc1	0	-8	-5	-6	-7
CCc1ccc(NC(=S)NCc2ccccc2)cc1	3	/	8	1	2
C[C@H]1CN([C@@H](C)CO)C(=O)CCCn2nncc2CO[C@H]1CN(C)C(=O)Nc1ccnc(N2CCOCC2)c1	/	/	-6	/	0
O=c1nccc(N/N=C/c2ccccc2O)[nH]1	29*	0	-31	34	22
N#Cc1ccc(-c2ccc(OCC(=O)NN=Cc3ccncc3)cc2)cc1	/	-4	21	/	-4
CCOC(=O)c1ccc(NC(=O)CC2OCCN(CC)C2=O)cc1 (stereo unspecified)	-2	86*	11	-18	4
Cc1ccc(Nc2c(-c3ccc(C)o3)nc3cnccn23)cc1	-37	/	69*	3	-19
c1cncc(-c2nc(NCC3COc4ccccc4O3)c3ccccc3n2)c1 (stereo unspecified)	0	0	4	20	52*
COc1ccc(O)c(CN2CCC(n3nccc3NC(=O)CCOc3ccccc3)CC2)c1	11	2	20	53	-2
C=CCc1cc(/C=C/c2nc(O)c([N+](=O)[O-])c(=O)[nH]2)cc(OC)c1O	28	82*	30	0	3
CCN1C(=O)[C@@H]2[C@@H](c3ccc(-c4ccc(C(C)=O)cc4)cc3)N3CCCC[C@@]3(C(=O)OC)[C@@H]2C1=O	/	0	10	/	17
COc1ccc(NC(=O)c2ccc(NC(=O)c3ccncc3)cc2)cc1	-12	-3	-18	12	3
CN(c1cccc(NC(=O)Nc2cccc(Cl)c2)c1)S(C)(=O)=O	-6	1	11	22	-26
COc1cccc(CC2CC(=O)N(c3ccc4c(C)cc(=O)oc4c3)C2=O)c1 (stereo unspecified)	1	/	-9	61*	5
C=CCn1c(CNC(=O)c2cccs2)nnc1SCC(=O)c1ccc(Br)cc1	4	86*	8	0	-4
O=C(/C=C/c1ccccc1)NC(=S)Nc1ccc(N2CCOCC2)cc1	3	-11	6	40	-2
O=C(NCC(=O)N1CCN(C(=O)c2ccccc2)CC1)c1ccc(Cl)cc1Cl	/	-3	-1	/	-5
